{"source": "PubChem BioAssay AID686978", "about": "(National Center for Advancing Translational Sciences (NCATS), 2013)", "note": "“And” between values parts separate entries of the source, which are not always exact repeats. Equal values may be shown once. About 64,000 (15%) of roughly 420,000 compounds were called active. About 27% were inconclusive and are not listed. Calls come from the whole dose curve; as a rule, active = well fitted inhibition curve with a large enough effect; inconclusive = small, poorly fitted or top-dose-only effect; inactive = flat fitted curve, though single readings scatter. A selection follows. % is set by controls: 0 for no effect and ±100 for the full control effect; potency is the fitted concentration of half-maximal effect."}
{"experiment": "qHTS for Inhibitors of human tyrosyl-DNA phosphodiesterase 1 (TDP1): qHTS in cells in absence of CPT; note: nearly all actives have a fitted effect of over 55% in size", "conditions": "DT40 Tdp1-/- hTDP1 cells, no CPT, ATP luminescence, 48 h; activity change, negative = growth inhibition: at 46.2 µM (top of the series)", "how_it_was_run": "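Camptothecin absent (DMSO only). Human TDP1-complemented DT40 knockout cells, 400 cells/well, 37 °C for minimum 48 hr; ATP measured via CellTiter-Glo, 30 min dark incubation, luminescence.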"}
{"smiles": "O=C(c1cc(-c2cccc(O)c2)on1)N1CCc2ccccc2C1", "activity change, negative = growth inhibition": "-24.1% (inactive)"}
{"smiles": "CC(C)NC(=O)NC(=O)COC(=O)c1ccc(NC(=O)CC#N)cc1", "activity change, negative = growth inhibition": "5.12% (inactive)"}
{"smiles": "C[C@H](NC(=O)c1nc[nH]c1C(=O)NCC(=O)OC(C)(C)C)C(=O)OCc1ccccc1", "activity change, negative = growth inhibition": "-28.9% (inactive)"}
{"smiles": "COc1cccc(NC(=O)N(Cc2cn(C)c3ccccc23)C2CCCCCC2)c1", "Potency": "5.8 µM (active)"}
{"smiles": "O=CNc1cc(-c2ccc(C(=O)N3CCOCC3)cc2)cn2c(-c3ccc(F)cc3)cnc12", "Potency": "18.4 µM (active)"}
{"smiles": "N/C(Cc1ccc([N+](=O)[O-])cc1)=N\\OC(=O)COc1ccc2ccccc2c1", "activity change, negative = growth inhibition": "-4.59% (inactive)"}
{"smiles": "O=C(c1cc(=O)c2ccccc2o1)N1CCN(c2ccccc2)CC1", "activity change, negative = growth inhibition": "13.6% (inactive)"}
{"smiles": "CC1CCCCN1S(=O)(=O)c1ccc(C(=O)Nc2nnc(-c3cccs3)o2)cc1", "note": "(stereo not given)", "Potency": "5.8 µM (active)"}
{"smiles": "Cc1cccc(C)c1NC(=O)CNC(=O)c1c(C)nn(-c2ccccc2)c1C", "activity change, negative = growth inhibition": "-7.42% (inactive)"}
{"smiles": "Cc1ccc(CCNC(=O)c2ccc3c(c2)N(Cc2cc(C)ccc2C)C(=O)c2ccccc2S3=O)cc1", "note": "(stereo not given)", "Potency": "11.6 µM (active)"}
{"smiles": "CCCCCn1c(=O)[nH]c2cc(C(=O)NCCCN3CCCCC3C)ccc2c1=O", "note": "(stereo not given)", "activity change, negative = growth inhibition": "-29.4% (inactive)"}
{"smiles": "CCN(CC)CCn1c2c(c(SCC(=O)Nc3nc4ccccc4s3)nc1=O)CCCC2", "activity change, negative = growth inhibition": "-54.2% (inactive)"}
{"smiles": "Cc1ccc(-c2nn(-c3ccc(F)cc3)cc2C(=O)NCC(c2cccs2)N2CCOCC2)cc1", "note": "(stereo not given)", "Potency": "14.6 µM (active)"}
{"smiles": "C=CCC1=C/C(=C\\c2c(N)n3nc(CC(=O)N4CCOCC4)sc3nc2=O)C=C(OC)C1=O", "activity change, negative = growth inhibition": "15.1% (inactive)"}
{"smiles": "Cc1ccccc1NC(=O)Cn1c(=O)n(CC2CCCO2)c(=O)c2ccccc21", "note": "(stereo not given)", "Potency": "inactive"}
{"smiles": "N#Cc1c(N)sc2c1CCN(C(=O)OCc1ccccc1)C2", "activity change, negative = growth inhibition": "-24.9% (inactive)"}
{"smiles": "Cc1ccc(NC(=O)C(=O)NCc2ccco2)c(C)c1", "activity change, negative = growth inhibition": "-25.9% (inactive)"}
{"smiles": "O=C(NCc1nnnn1-c1ccc(Cl)cc1)c1ccc2c(c1)OCO2", "activity change, negative = growth inhibition": "-16% (inactive)"}
{"smiles": "Cc1ccc(NC(=O)CSc2nnc(CNC(=O)c3ccccc3F)o2)cc1Cl", "activity change, negative = growth inhibition": "6.65% (inactive)"}
{"smiles": "CCc1nc(NCCO)c(C#N)c2c1CCCC2", "activity change, negative = growth inhibition": "2.76% (inactive)"}
{"smiles": "CCCCNC(=O)OCCSCCS(=O)(=O)c1ccc(Cl)cc1", "activity change, negative = growth inhibition": "-14.4% (inactive)"}
{"smiles": "CCC(C)C1(C2CCCC2)NC(=O)NC1=O", "note": "(stereo not given)", "activity change, negative = growth inhibition": "-8.57% (inactive)"}
{"smiles": "Cc1ccccc1NC(=O)C1CCN(C(=O)NC2CCCCC2)CC1", "activity change, negative = growth inhibition": "-4.82% (inactive)"}
{"smiles": "CC[C@]12c3[nH]c4ccc(Cl)cc4c3CCN1C(=O)[C@@H](CC(=O)NCCCOC)C[C@@H]2C(=O)N1CCN(C(=O)C2CC2)CC1", "activity change, negative = growth inhibition": "-14.3% (inactive)"}
{"smiles": "COc1ccc(OCCCCN2CCC(C)CC2)cc1", "activity change, negative = growth inhibition": "-0.61% (inactive)"}
{"smiles": "CCOCCCN1C(=O)CN(C2CCCCC2)C(=O)C1c1ccc(OCC)c(OC)c1", "note": "(stereo not given)", "activity change, negative = growth inhibition": "-15.8% (inactive)"}
{"smiles": "CC1(C)CC(=O)CC2(C1)NCC(c1ccccc1Cl)c1c2[nH]c2ccccc12", "note": "(stereo not given)", "Potency": "16.4 µM (active)"}
{"smiles": "N#CC1=C(N)Oc2cc(N)ccc2C1c1ccccc1", "note": "(stereo not given)", "Potency": "18.4 µM (active)"}
{"smiles": "COc1ccc(OC)c(S(=O)(=O)N2CCCC(C(=O)N3CCC(C(N)=O)CC3)C2)c1", "note": "(stereo not given)", "activity change, negative = growth inhibition": "0.564% (inactive)"}
{"smiles": "O=C(O)Cc1csc(NC(=O)CSc2nnnn2-c2ccc(O)cc2)n1", "activity change, negative = growth inhibition": "-9.95% (inactive)"}
{"smiles": "Cc1cc(C)c2nc(N3CCCC3)c(C#N)cc2c1", "activity change, negative = growth inhibition": "-23.4% (inactive)"}
{"smiles": "Cc1nc2ccc(C(=O)N/N=C/c3ccc(O)cc3)cc2[nH]1", "activity change, negative = growth inhibition": "-4.18% (inactive)"}
{"smiles": "CCOC(=O)Cc1csc(NC(=O)COc2ccc3c(C)cc(=O)oc3c2)n1", "activity change, negative = growth inhibition": "-22.8% (inactive)"}
{"smiles": "COc1ccccc1N1CCN(CC(=O)NCCc2ccc(S(N)(=O)=O)cc2)CC1", "activity change, negative = growth inhibition": "-1.08% (inactive)"}
{"smiles": "CCC(C(=O)NC1CCCC1)N(C(=O)c1snc(C(N)=O)c1N)c1ccc2c(c1)OCCO2", "note": "(stereo not given)", "activity change, negative = growth inhibition": "-16.1% (inactive)"}
{"smiles": "Cc1cc(C)c2c(=O)[nH]c(SCC(=O)Nc3ccc(Br)cc3)nc2n1", "activity change, negative = growth inhibition": "-37.2% (inactive)"}
{"smiles": "COc1cc(NS(=O)(=O)c2cccs2)cc(OC)c1", "activity change, negative = growth inhibition": "-16.9% (inactive)"}
{"smiles": "CCCCCN1CC(O)=C(c2nc(-c3ccc(Cl)cc3)cs2)C1=N", "activity change, negative = growth inhibition": "-0.478% (inactive)"}
{"smiles": "COc1ccc(/C(O)=C2/C(=O)C(=O)N(c3nc(C)c(C)s3)C2c2ccco2)cc1", "note": "(stereo not given)", "activity change, negative = growth inhibition": "-16.5% (inactive)"}
{"smiles": "Cc1cccc(NC(=O)/C=C/c2ccc3c(c2)OCO3)n1", "Potency": "18.4 µM (active)"}
{"smiles": "O=C(CSCc1ccc([N+](=O)[O-])cc1)NCCSCc1ccccc1", "activity change, negative = growth inhibition": "-0.761% (inactive)"}
{"smiles": "NS(=O)(=O)c1ccc(NC(=O)C(=O)Nc2ccc3nc4n(c(=O)c3c2)CCCCC4)cc1", "activity change, negative = growth inhibition": "8.65% (inactive)"}
{"smiles": "Cc1ccc(OCC(=O)NC(C)c2ccccc2)c([N+](=O)[O-])n1", "note": "(stereo not given)", "activity change, negative = growth inhibition": "-5.01% (inactive)"}
{"smiles": "O=C(O)c1cnn2c(C(F)(F)F)cc(-c3ccccc3)nc12", "activity change, negative = growth inhibition": "-14.2% (inactive)"}
{"smiles": "CN(C)c1nnnn1-c1ccc(Cl)cc1", "activity change, negative = growth inhibition": "-1.87% (inactive)"}
{"smiles": "CCOC(=O)/C=c1\\s/c(=C\\c2ccc(C#N)cc2)c(=O)n1CC(=O)Nc1cccc(C)c1C", "Potency": "5.17 µM (active)"}
{"smiles": "CC(C)[C@H](NC(=O)OCc1ccccc1)C(=O)OCc1ccccc1", "activity change, negative = growth inhibition": "-26.4% (inactive)"}
{"smiles": "CCC(C)NC(=O)c1nn(C)c(=O)c2ccccc12", "note": "(stereo not given)", "activity change, negative = growth inhibition": "-8.51% (inactive)"}
{"smiles": "CCOc1ccccc1C1CC(c2ccc(Cl)cc2)Nc2nc(N)nn21", "note": "(stereo not given)", "Potency": "16.4 µM (active)"}
{"smiles": "COc1ccc(C2OC(=O)CC2C(=O)NC(C)C)cc1", "note": "(stereo not given)", "activity change, negative = growth inhibition": "7.56% (inactive)"}
{"smiles": "CCCCN(C)c1ccc([N+](=O)[O-])cc1", "activity change, negative = growth inhibition": "-12.2% (inactive)"}
{"smiles": "CC(C)Cn1c(SCC(=O)Nc2ccc(Cl)cc2F)nc(O)cc1=O", "activity change, negative = growth inhibition": "-20.6% (inactive)"}
{"smiles": "O=C(NN1C(=O)C2C(C1=O)C1C=CC2C12CC2)c1ccccc1Cl", "note": "(stereo not given)", "activity change, negative = growth inhibition": "-12.7% (inactive)"}
{"smiles": "C/C(Nc1ccc2oc(=O)ccc2c1)=C1/C(=O)CC2[C@@H]1C2(C)C", "note": "(stereo not given in full)", "activity change, negative = growth inhibition": "-12.6% [at 9.04 µM] (inactive)"}
{"smiles": "Cc1ccc(NC(=O)c2nc[nH]c2C(=O)N2CCCCC2)c(C(=O)c2ccccc2)c1", "activity change, negative = growth inhibition": "-29.3% (inactive)"}
{"smiles": "COc1ccccc1C(=O)NN1C(=O)C2C3C=CC(O3)C2C1=O", "note": "(stereo not given)", "activity change, negative = growth inhibition": "-5.17% (inactive)"}
{"smiles": "COc1ccc(S(=O)(=O)N2CCOCC2)cc1NC(=O)COc1ccccc1", "activity change, negative = growth inhibition": "-24.6% (inactive)"}
{"smiles": "CCc1nc2ccc(C(=O)N3CCN(c4cc(Cl)ccc4C)CC3)cc2nc1CC", "Potency": "18.4 µM (active)"}
{"smiles": "Cc1ccc(C)c(N2C(=O)CS/C2=N\\NC(=O)c2ccccc2Cl)c1", "activity change, negative = growth inhibition": "18.4% (inactive)"}
{"smiles": "O=C(c1ccc[nH]c1=S)N1CCN(S(=O)(=O)c2ccc(Br)cc2Cl)CC1", "activity change, negative = growth inhibition": "-9.07% (inactive)"}
{"smiles": "S=C(NCc1ccc2c(c1)OCO2)NCc1ccco1", "activity change, negative = growth inhibition": "-18.3% (inactive)"}
{"smiles": "COc1cccc(OC)c1C(=O)Nc1nnc(C(C)C)s1", "activity change, negative = growth inhibition": "-11.6% (inactive)"}
{"smiles": "COc1ccc(-n2c(=O)c(C)nc3cnc(N4CCOCC4)nc32)cc1", "activity change, negative = growth inhibition": "-11.1% (inactive)"}
{"smiles": "Cc1cc(C)n(-c2nnc(C)n2NC(=O)c2cccc(Cl)c2)n1", "activity change, negative = growth inhibition": "-4.6% (inactive)"}
{"smiles": "CCc1cccc(NC(=S)N(CCN(C)C)C2CCN(C(C)C)CC2)c1", "activity change, negative = growth inhibition": "-23.1% (inactive)"}
{"smiles": "CN(C)CCCN1C(=O)CSC1c1ccc([N+](=O)[O-])cc1", "note": "(stereo not given)", "activity change, negative = growth inhibition": "-10.4% (inactive)"}
{"smiles": "COc1ccc(CCNc2nc3ccc(C)cc3n3cnnc23)cc1OC", "Potency": "16.4 µM (active) and 23.1 µM (active)"}
{"smiles": "CCC(C)NC(=O)CSC1=Nc2ccccc2C2=NC(CCC(=O)NCc3ccco3)C(=O)N12", "note": "(stereo not given)", "activity change, negative = growth inhibition": "-3% (inactive)"}
{"smiles": "C[C@H]1COc2cc(N3CCSCC3)ccc2S(=O)(=O)N1", "activity change, negative = growth inhibition": "-28.5% (inactive)"}
{"smiles": "O=C(Cn1nnc(-c2ccccc2)n1)N/N=C/c1ccc(-c2ccc(Cl)cc2)o1", "activity change, negative = growth inhibition": "-27.8% (inactive)"}
